# Experimental data reported in article PMC11024108.
# What was measured:
# Assay in all cases: cross-link between two proteins; cross-linking mass spectrometry
# Gamma-enolase = Gamma-enolase (UniProt P17183)
# [1] = target: Gamma-soluble NSF attachment protein (UniProt Q9CWZ7)
# Glutamate receptor 2 = Glutamate receptor 2 (UniProt P23819)
# [2] = target: Glyceraldehyde-3-phosphate dehydrogenase (UniProt P16858)
# [3] = target: Guanine nucleotide-binding protein G(I)/G(S)/G(O) subunit gamma-5 (UniProt P63218)
# [4] = target: Guanine nucleotide-binding protein G(I)/G(S)/G(T) subunit beta-1 (UniProt P62874)
# [5] = target: Guanine nucleotide-binding protein subunit beta-4 (UniProt Q9HAV0)
# [6] = target: Heat shock cognate 71 kDa protein (UniProt P11142)
# [7] = target: Heat shock cognate 71 kDa protein (UniProt P63017)
# Chain of Heat shock cognate 71 kDa protein (UniProt P63017) (P63017 whole entry): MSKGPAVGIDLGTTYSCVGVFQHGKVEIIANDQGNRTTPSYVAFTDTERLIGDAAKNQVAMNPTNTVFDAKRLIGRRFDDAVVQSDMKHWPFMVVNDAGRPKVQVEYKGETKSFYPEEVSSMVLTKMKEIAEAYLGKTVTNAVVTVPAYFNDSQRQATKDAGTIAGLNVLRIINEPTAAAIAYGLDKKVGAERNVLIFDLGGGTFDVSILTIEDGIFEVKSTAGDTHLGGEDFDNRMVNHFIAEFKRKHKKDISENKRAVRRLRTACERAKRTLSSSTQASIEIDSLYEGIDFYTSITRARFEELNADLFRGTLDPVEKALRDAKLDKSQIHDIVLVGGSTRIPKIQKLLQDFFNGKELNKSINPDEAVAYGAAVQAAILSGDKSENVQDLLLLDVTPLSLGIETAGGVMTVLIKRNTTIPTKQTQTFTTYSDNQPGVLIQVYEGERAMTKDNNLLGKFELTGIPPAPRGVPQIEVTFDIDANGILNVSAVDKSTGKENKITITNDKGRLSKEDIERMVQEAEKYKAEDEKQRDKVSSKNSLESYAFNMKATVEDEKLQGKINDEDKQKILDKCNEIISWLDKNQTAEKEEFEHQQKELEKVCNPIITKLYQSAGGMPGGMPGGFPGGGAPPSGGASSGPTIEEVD
# [8] = target: Hemoglobin subunit beta-1 (UniProt P02088)
# Histone H2B type 1-H = Histone H2B type 1-H (UniProt Q93079)
# [9] = target: Hyaluronan and proteoglycan link protein 1 (UniProt Q9QUP5)
# [10] = target: Insulin-like growth factor 1 receptor (UniProt Q60751)
# Intersectin-1 = Intersectin-1 (UniProt Q9Z0R4)
# Chain of Intersectin-1 (Q9Z0R4 whole entry, canonical isoform): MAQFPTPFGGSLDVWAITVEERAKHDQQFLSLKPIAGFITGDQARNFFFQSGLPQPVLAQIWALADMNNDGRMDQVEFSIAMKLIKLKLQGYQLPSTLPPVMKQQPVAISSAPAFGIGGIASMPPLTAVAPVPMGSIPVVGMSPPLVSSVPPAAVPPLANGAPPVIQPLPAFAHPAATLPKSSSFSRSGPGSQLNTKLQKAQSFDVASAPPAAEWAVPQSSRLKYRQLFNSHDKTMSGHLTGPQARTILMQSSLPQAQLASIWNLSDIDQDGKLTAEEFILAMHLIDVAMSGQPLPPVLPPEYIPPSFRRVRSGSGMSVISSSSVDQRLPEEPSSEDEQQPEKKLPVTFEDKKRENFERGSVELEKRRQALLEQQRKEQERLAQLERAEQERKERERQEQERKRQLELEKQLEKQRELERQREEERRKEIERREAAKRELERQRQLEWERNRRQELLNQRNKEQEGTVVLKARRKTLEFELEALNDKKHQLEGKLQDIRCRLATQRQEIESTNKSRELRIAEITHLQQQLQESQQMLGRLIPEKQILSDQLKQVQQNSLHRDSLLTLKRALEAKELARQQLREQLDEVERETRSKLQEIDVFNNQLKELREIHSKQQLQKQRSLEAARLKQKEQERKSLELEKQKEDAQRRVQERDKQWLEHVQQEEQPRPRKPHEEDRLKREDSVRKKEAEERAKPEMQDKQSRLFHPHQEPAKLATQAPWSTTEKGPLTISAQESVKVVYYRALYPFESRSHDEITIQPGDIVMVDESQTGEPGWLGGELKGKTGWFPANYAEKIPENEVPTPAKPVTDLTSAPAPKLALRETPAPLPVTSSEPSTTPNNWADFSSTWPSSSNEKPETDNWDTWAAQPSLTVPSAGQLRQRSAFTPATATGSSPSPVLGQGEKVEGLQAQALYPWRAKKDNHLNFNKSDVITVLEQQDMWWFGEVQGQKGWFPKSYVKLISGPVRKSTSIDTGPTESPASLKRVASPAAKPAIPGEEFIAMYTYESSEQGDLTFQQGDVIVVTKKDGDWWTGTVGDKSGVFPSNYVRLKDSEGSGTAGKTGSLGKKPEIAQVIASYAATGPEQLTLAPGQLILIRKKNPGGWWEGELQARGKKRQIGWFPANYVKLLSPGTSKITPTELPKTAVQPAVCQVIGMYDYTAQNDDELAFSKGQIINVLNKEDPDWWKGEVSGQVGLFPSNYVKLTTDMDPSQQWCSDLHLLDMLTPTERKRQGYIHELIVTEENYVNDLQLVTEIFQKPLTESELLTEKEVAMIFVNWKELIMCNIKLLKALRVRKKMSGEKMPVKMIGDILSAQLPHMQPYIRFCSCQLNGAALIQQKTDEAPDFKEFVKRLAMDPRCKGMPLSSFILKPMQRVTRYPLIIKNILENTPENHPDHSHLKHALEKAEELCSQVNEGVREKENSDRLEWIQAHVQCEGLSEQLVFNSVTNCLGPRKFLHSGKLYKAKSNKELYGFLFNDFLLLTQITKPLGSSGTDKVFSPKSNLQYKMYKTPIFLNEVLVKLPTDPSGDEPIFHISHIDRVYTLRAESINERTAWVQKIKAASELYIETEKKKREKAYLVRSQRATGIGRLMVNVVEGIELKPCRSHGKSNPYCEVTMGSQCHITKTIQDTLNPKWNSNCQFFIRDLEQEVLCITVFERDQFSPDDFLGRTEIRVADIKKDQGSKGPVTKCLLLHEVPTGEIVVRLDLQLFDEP
# [11] = target: Kinesin heavy chain isoform 5C (UniProt P28738)
# Kinesin light chain 2 = Kinesin light chain 2 (UniProt O88448)
# [12] = target: Lanosterol 14-alpha demethylase (UniProt Q16850)
# [13] = target: Lysocardiolipin acyltransferase 1 (UniProt Q6UWP7)
# [14] = target: Limbic system-associated membrane protein (UniProt Q8BLK3)
# [15] = target: Melanoma inhibitory activity protein 2 (UniProt Q91ZV0)
# [16] = target: Microtubule-associated protein 1A (UniProt Q9QYR6)
# [17] = target: Mitochondrial import inner membrane translocase subunit TIM16 (UniProt Q9Y3D7)
# Chain of Mitochondrial import inner membrane translocase subunit TIM16 (Q9Y3D7 whole entry): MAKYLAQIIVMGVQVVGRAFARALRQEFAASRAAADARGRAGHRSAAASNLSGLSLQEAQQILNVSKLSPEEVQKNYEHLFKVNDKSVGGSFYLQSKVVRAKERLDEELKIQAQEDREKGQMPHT
# [18] = target: Mitochondrial import inner membrane translocase subunit Tim9 (UniProt Q9Y5J7)
# [19] = target: Monocarboxylate transporter 1 (UniProt P53985)
# Myosin light chain 6B = Myosin light chain 6B (UniProt Q8CI43)
# Chain of Myosin light chain 6B (Q8CI43 whole entry): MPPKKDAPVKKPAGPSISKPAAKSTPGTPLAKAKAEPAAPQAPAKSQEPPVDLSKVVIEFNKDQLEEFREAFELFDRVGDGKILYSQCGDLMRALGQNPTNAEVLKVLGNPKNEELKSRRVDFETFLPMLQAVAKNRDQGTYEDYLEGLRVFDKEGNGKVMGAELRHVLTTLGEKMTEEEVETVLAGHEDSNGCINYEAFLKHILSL
# Myosin-14 = Myosin-14 (UniProt Q6URW6)
# Myosin-9 = Myosin-9 (UniProt Q8VDD5)
# [20] = target: NADPH:adrenodoxin oxidoreductase, mitochondrial (UniProt P22570)
# Neurofascin = Neurofascin (UniProt Q810U3)
# [21] = target: Neuronal pentraxin receptor (UniProt Q99J85)
# [22] = target: Neuronal-specific septin-3 (UniProt Q9Z1S5)
# Septin-11 = Septin-11 (UniProt Q8C1B7)
# Septin-6 = Septin-6 (UniProt Q9R1T4)
# Septin-8 = Septin-8 (UniProt Q8CHH9)
# Septin-9 = Septin-9 (UniProt Q80UG5)
# Chain of Septin-9 (Q80UG5 whole entry): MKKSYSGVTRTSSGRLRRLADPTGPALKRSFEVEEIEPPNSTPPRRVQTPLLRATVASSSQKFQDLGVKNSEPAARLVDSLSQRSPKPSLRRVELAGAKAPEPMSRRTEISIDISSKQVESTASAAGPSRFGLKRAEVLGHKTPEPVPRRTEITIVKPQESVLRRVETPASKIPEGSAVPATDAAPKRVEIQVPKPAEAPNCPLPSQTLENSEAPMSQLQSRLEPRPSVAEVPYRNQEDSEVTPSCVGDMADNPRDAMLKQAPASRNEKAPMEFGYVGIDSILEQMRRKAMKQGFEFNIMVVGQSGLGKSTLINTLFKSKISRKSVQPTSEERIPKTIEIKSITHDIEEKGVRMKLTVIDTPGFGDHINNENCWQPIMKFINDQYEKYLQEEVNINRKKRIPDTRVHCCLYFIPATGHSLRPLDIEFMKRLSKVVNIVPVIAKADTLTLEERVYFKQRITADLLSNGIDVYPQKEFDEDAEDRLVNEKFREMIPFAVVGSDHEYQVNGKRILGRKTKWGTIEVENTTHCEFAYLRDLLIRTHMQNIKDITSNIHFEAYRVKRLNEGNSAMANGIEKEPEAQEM
# [23] = target: Neutral alpha-glucosidase AB (UniProt Q14697)
# [24] = target: Non-POU domain-containing octamer-binding protein (UniProt Q99K48)
# [25] = target: Non-selective voltage-gated ion channel VDAC2 (UniProt P45880)
# [26] = target: Non-selective voltage-gated ion channel VDAC3 (UniProt Q9Y277)
# Chain of Non-selective voltage-gated ion channel VDAC3 (Q9Y277 whole entry): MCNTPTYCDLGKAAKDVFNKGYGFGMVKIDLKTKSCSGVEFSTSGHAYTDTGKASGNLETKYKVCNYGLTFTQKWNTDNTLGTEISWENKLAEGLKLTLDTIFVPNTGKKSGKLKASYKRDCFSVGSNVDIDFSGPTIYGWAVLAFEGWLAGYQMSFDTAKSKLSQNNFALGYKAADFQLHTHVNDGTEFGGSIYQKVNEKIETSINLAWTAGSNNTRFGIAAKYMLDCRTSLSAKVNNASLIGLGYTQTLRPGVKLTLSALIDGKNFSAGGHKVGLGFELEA
# [27] = target: Nucleosome assembly protein 1-like 4 (UniProt Q78ZA7)
# [28] = target: Osteopetrosis-associated transmembrane protein 1 (UniProt Q86WC4)
# [29] = target: Peptidyl-prolyl cis-trans isomerase B (UniProt P23284)
# Peroxiredoxin-2 = Peroxiredoxin-2 (UniProt Q61171)
# Peroxiredoxin-4 = Peroxiredoxin-4 (UniProt Q13162)
# Chain of Peroxiredoxin-4 (Q13162 whole entry): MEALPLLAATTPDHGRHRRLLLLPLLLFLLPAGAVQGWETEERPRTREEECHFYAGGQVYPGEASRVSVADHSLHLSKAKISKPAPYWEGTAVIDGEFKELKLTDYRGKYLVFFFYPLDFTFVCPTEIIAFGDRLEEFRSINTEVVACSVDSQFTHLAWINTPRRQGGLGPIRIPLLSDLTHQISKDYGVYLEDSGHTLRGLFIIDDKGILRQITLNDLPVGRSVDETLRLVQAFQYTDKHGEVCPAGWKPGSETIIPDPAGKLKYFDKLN
# [30] = target: Peroxisomal bifunctional enzyme (UniProt Q08426)
# [31] = target: Phosphoglycerate mutase 1 (UniProt Q9DBJ1)
# [32] = target: Plasma membrane calcium-transporting ATPase 4 (UniProt Q6Q477)
# [33] = target: Polymerase delta-interacting protein 2 (UniProt Q9Y2S7)
# [34] = target: Potassium voltage-gated channel subfamily A member 2 (UniProt P63141)
# Prefoldin subunit 5 = Prefoldin subunit 5 (UniProt Q99471)
# [35] = target: Prostaglandin E synthase 2 (UniProt Q9H7Z7)
# [36] = target: Proteasome activator complex subunit 2 (UniProt P97372)
# [37] = target: Proteasome subunit alpha type-6 (UniProt P60900)
# [38] = target: Proteasome subunit alpha type-6 (UniProt Q9QUM9)
# [39] = target: Proteasome subunit alpha type-7 (UniProt Q9Z2U0)
# Chain of Proteasome subunit alpha type-7 (Q9Z2U0 whole entry): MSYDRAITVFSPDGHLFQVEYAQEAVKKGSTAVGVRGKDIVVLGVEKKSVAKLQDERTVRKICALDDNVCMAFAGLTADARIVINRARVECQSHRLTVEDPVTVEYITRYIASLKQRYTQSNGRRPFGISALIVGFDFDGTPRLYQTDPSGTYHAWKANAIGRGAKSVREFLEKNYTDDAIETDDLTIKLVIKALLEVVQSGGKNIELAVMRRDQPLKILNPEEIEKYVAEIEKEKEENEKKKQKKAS
# [40] = target: Proteasome subunit beta type-4 (UniProt P99026)
# Chain of Membrane-associated progesterone receptor component 1, O00264 (O00264 whole entry): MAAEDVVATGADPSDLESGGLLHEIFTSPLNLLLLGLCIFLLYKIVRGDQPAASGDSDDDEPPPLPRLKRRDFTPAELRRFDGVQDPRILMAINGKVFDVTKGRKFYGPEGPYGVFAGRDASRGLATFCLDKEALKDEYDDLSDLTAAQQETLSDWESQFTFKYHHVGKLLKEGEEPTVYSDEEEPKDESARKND
# Chain of Heat shock protein HSP 90-beta, P08238 (P08238 whole entry): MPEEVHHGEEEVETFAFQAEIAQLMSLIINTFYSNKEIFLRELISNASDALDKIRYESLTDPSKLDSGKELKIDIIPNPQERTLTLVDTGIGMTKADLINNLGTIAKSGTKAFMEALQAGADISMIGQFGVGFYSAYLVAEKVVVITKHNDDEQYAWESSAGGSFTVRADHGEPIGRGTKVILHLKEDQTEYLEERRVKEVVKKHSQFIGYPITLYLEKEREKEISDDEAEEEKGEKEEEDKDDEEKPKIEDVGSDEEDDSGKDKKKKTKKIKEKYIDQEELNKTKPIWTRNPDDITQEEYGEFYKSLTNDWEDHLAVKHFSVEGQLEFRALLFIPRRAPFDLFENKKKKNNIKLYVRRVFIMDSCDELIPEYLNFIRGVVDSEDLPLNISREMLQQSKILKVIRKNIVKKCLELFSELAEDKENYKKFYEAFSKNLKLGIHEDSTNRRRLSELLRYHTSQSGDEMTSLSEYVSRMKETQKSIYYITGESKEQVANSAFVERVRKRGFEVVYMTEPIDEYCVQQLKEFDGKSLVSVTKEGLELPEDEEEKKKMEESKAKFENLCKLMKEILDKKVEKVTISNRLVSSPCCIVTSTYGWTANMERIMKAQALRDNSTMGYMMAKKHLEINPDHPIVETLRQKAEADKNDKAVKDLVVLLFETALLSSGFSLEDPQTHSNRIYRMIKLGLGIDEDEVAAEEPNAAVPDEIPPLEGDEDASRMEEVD
substance,measurement,setting,value
"Alpha-enolase, P17182",listed as a hit,Gamma-enolase,yes
"Beta-soluble NSF attachment protein, P28663",listed as a hit,[1],yes
"DOMON domain-containing protein FRRS1L, B1AXV0",listed as a hit,Glutamate receptor 2,yes
"Fructose-bisphosphate aldolase A, P05064",listed as a hit,[2],yes
"Guanine nucleotide-binding protein G(I)/G(S)/G(T) subunit beta-2, P62879",listed as a hit,[3],yes
"Guanine nucleotide-binding protein G(I)/G(S)/G(O) subunit gamma-4, P50153",listed as a hit,[4],yes
"Guanine nucleotide-binding protein G(I)/G(S)/G(O) subunit gamma-5, P63218",listed as a hit,[5],yes
"Heat shock protein HSP 90-beta, P08238",listed as a hit,[6],yes
"Heat shock 70 kDa protein 4L, P48722",listed as a hit,[7],yes
"Hemoglobin subunit alpha, P01942",listed as a hit,[8],yes
"Programmed cell death protein 4, Q53EL6",listed as a hit,Histone H2B type 1-H,yes
"Neurocan core protein, P55066",listed as a hit,[9],yes
"Insulin receptor, P15208",listed as a hit,[10],yes
"Epidermal growth factor receptor substrate 15-like 1, Q60902",listed as a hit,Intersectin-1,yes
"Kinesin light chain 1, O88447",listed as a hit,[11],yes
same,listed as a hit,Kinesin light chain 2,yes
"Membrane-associated progesterone receptor component 1, O00264",listed as a hit,[12],yes
same,listed as a hit,[13],yes
"Rho-associated protein kinase 2, P70336",listed as a hit,[14],yes
"Transport and Golgi organization protein 1 homolog, Q8BI84",listed as a hit,[15],yes
"Microtubule-associated protein 1B, P14873",listed as a hit,[16],yes
"Mitochondrial import inner membrane translocase subunit TIM14, Q96DA6",listed as a hit,[17],yes
"Mitochondrial import inner membrane translocase subunit Tim22, Q9Y584",listed as a hit,[18],yes
"Basigin, P35613",listed as a hit,[19],yes
"Myosin-10, Q61879",listed as a hit,Myosin light chain 6B,yes
same,listed as a hit,Myosin-14,yes
same,listed as a hit,Myosin-9,yes
"Dihydrolipoyl dehydrogenase, mitochondrial, P09622",listed as a hit,[20],yes
"Contactin-associated protein 1, O54991",listed as a hit,Neurofascin,yes
"Neuronal pentraxin-1, Q62443",listed as a hit,[21],yes
"Septin-7, O55131",listed as a hit,[22],yes
same,listed as a hit,Septin-11,yes
same,listed as a hit,Septin-6,yes
same,listed as a hit,Septin-8,yes
same,listed as a hit,Septin-9,yes
"Calreticulin, P27797",listed as a hit,[23],yes
"Splicing factor, proline- and glutamine-rich, Q8VIJ6",listed as a hit,[24],yes
"Hexokinase-1, P19367",listed as a hit,[25],yes
"Non-selective voltage-gated ion channel VDAC2, P45880",listed as a hit,[26],yes
"Nucleosome assembly protein 1-like 1, P28656",listed as a hit,[27],yes
"H(+)/Cl(-) exchange transporter 7, P51798",listed as a hit,[28],yes
"Protein disulfide-isomerase A4, P13667",listed as a hit,[29],yes
"Peroxiredoxin-1, P35700",listed as a hit,Peroxiredoxin-2,yes
"Peroxiredoxin-1, Q06830",listed as a hit,Peroxiredoxin-4,yes
"Catalase, P04040",listed as a hit,[30],yes
"Phosphoglycerate mutase 2, O70250",listed as a hit,[31],yes
"Plasma membrane calcium-transporting ATPase 1, G5E829",listed as a hit,[32],yes
"ATP-dependent clpX-like chaperone, mitochondrial, O76031",listed as a hit,[33],yes
"Voltage-gated potassium channel subunit beta-2, P62482",listed as a hit,[34],yes
"Prefoldin subunit 1, O60925",listed as a hit,Prefoldin subunit 5,yes
"Glycerol-3-phosphate dehydrogenase, mitochondrial, P43304",listed as a hit,[35],yes
"Proteasome activator complex subunit 1, P97371",listed as a hit,[36],yes
"Proteasome subunit alpha type-2, P25787",listed as a hit,[37],yes
"Proteasome subunit alpha type-2, P49722",listed as a hit,[38],yes
"Proteasome subunit alpha type-4, Q9R1P0",listed as a hit,[39],yes
"Proteasome subunit beta type-7, P70195",listed as a hit,[40],yes
